The values that follow come from patent publication US20210230599, “STEM-LOOP COMPOSITIONS AND METHODS FOR INHIBITING INTERLEUKIN-8” (VITRISA THERAPEUTICS, INC., published 2021).

The test has as its target Interleukin-8 (IL8, CXCL8), C-terminal His-tagged (Homo sapiens, UniProt P10145 SEQ:1-72). The test is described as follows: competition; competition TR-FRET. The settings on record: tags: C-terminal 6xHis (Sino Biological); ssRNA; 2'-F G, 2'-OMe A/C/U, 5' C6NH2, 3' idT. The protocol:
Activity of each of these variants were tested using a time resolved competition TR-FRET assay in which the labeled parent Aptamer 3 was competed with increasing concentrations of unlabeled variants for binding to IL8 (FIG. 14). Briefly, 2-fold dilutions of thermally equilibrated aptamers were made in TR-FRET Buffer (50 mM MOPS, pH 7.4, 125 mM NaCl, 5 mM KCl, 50 μM CHAPS, 0.1 mg/mL BSA, 1 mM CaCl₂, and 1 mM MgCl₂). 5 μL of aptamer or control solution was added to 5 μl mix of 10 nM C-terminal His-tagged-IL8, 60 nM ALEXA FLUOR® 647-labeled Aptamer, and 5 nM anti-His-Eu (Perkin Elmer) in a black wall low volume 384 well plate (Greiner). For control, 5 μl of 1000-fold excess of unlabeled parent aptamer or 5 μl TR-FRET buffer alone was added to the mix of ALEXA FLUOR® 647-labeled aptamer, His-IL8, and anti-His-Eu. The plate was covered with a plate seal and subsequently incubated in the dark for 1 hour at room temperature. The plate was read on a Biotek CYTATION™ 5 plate reader. […]
To better understand the sequence requirements and confirm the stem structures of members of the Aptamer 8 family as determined from sequence covariation analysis from both the primary and secondary (degenerate) selections, a series of variants which included mutations and deletions to the predicted stems (Tables 45 and 46) were synthesized and screened. […]
As to CGGCGGGAAAUGUGAGAUGGGUUGCCG, the binding signal was about 2.5 fold worse than Aptamer 8.
In the case of CGGUGGGAAAUGUGAGAUGGGUUACCG, the binding signal is about 2.5 fold worse than Aptamer 8.
